Source: PubChem BioAssay (EPA / NIEHS)
Active and inactive are the calls of the source. The calls were made as follows: active = hit-call score of the fitted dose curve at least 0.9, where 1 is the maximum; inactive = score below 0.9.

Experiment: APR_HepG2_P-H2AX_72hr: Apredica 72-hour HepG2 Assay for H2AX Phosphorylation (AID 2282916)
Conditions: imaging, actives raise or lower the signal
Method: APR_HepG2_72hr is a cell-based, multiplexed-readout assay that uses HepG2, a human liver cell line, with measurements taken at 72 hours after chemical dosing in a 384-well plate.APR_HepG2_P-H2AX_72hr is one of 10 assay component(s) measured or calculated from the APR_HepG2_72hr assay. It is designed to make measurements of dna content, a form of viability reporter, as detected with fluorescence intensity signals by HCS Fluorescent Imaging technology.Data from the assay component APR_HepG2_P-H2AX_72hr was analyzed into 1 assay endpoint. This assay endpoint, APR_HepG2_P-H2AX_72hr, was analyzed with bidirectional fitting relative to DMSO as the negative control and baseline of activity. Using a type of viability reporter, measures of protein for gain or loss-of-signal activity can be used to understand the signaling at the pathway-level as they relate to the gene . Furthermore, this assay endpoint can be referred to as a primary readout, because this assay has produced multiple assay endpoints where this one serves a signaling function. To generalize the intended target to other relatable targets, this assay endpoint is annotated to the dna binding intended target family, where the subfamily is cellular response to DNA damage stimulus.
Cells were treated with dimethyl sulfoxide (DMSO) as a solvent control at a final concentration of 0.5% v/v or with compounds in DMSO with a resulting final DMSO concentration of 0.5% v/v. Compound treatment was done at concentrations of 0.39, 0.78, 1.56, 3.12, 6.24, 12.5, 25, 50, 100, and 200 uM in duplicate on each plate. Cells were treated with compounds for 1, 24, or 72 hr. Carbonyl […] m-chloro-phenylhydrazone (CCCP) and taxol were used as positive controls for mitochondrial function and cytoskeletal stability, respectively; DMSO served as the negative control for this experiment. Cells were fixed by the direct addition of 50 uL formaldehyde in Hank's Balanced Salt Solution (HBSS) to a final concentration of 3.7%. After incubation in the fixation medium for 30 min at room temperature (293-298 K), cells were rinsed twice with HBSS and treated with cell permeabilization buffer (16 uL of 0.5% Triton X-100) for 10 min at room temperature (293-298 K) before labeling. For mitochondrial membrane potential and mitochondrial measurements, pre-fixed cells were incubated with 50 uL of MitoTracker Red CMXRos (Invitrogen) at a concentration of 250 nM for 30 min before fixation. In the remaining cases, post-fixed cells were labeled by incubation with a multiplexed mixture of primary antibodies in HBSS for 60 min at room temperature (293-298 K) to detect immunoreactivity of c-Jun (1:500), phospho-histone H3 (1:100), phospho-histone H2A.x (1:200), p53 (1:400), alpha-tubulin (1:200) and Hoechst 33342 (2 ug/mL). Cells were labeled for multiplexed imaging on two separate plates: a) Hoechst 33342, MitoTracker Red, phospho-histone H3, and alpha-tubulin, and b) Hoechst 33342, phospho-histone H2A.x, and c-Jun. A final rinse with HBSS (50 uL) was performed before analysis. The primary and secondary antibodies for the proteins were phospho-histone H3 (rabbit anti-phospho-histone H3 and FITC-donkey anti-rabbit IgG), phospho-histone H2A.x (mouse anti-phospho-histone H2A.x and FITC-donkey anti-mouse IgG), c-Jun (rabbit anti-phospho-c-Jun and Cy3-donkey anti-rabbit IgG), p53 (sheep anti-p53 and Cy5-donkey anti-sheep IgG), alpha-tubulin (mouse anti-alpha-tubulin and Cy5-donkey anti-mouse IgG). These antibodies are available as the CellCiphr HepG2 assay kit (Millipore).Digital images of each well were captured using a Cellomics ArrayScan VTI (Thermo Scientific Cellomics) (0.8 NA objective, 0.63x optical coupler, and XF-93 filter set) at 20x magnification. The images were acquired using the autofocus feature of the ArrayScan instrument, which entails the following steps. First, the camera focuses on channel 1 (Hoechst 33342), where nuclei are identified. Second, a Z offset of 1 um is used for capturing mitochondria (MitoTracker Red). […]

Row | Structure (SMILES) | outcome | AC50
1 | CCCCCCC(C=O)=Cc1ccccc1 | inactive | –
2 | O=C1OC(c2ccc(O)cc2)(c2ccc(O)cc2)c2ccccc21 | – | 31 µM (active)
3 | CC(=O)S[C@H](C(=O)N[C@H]1Cc2ccccc2[C@H]2CCC[C@@H](C(=O)O)N2C1=O)C(C)C | inactive | –
4 | O=C(O)CC(O)(CC(=O)O)C(=O)O | inactive | –
5 | O=[Si]=O | inactive | –
6 | CCN(CC)CCOc1ccc(C(=C(Cl)c2ccccc2)c2ccccc2)cc1 | – | 5.35 µM (active)
7 | COC(=O)[C@H]1[C@H]2C[C@@H]3c4[nH]c5cc(OC)ccc5c4CCN3C[C@H]2C[C@@H](OC(=O)c2cc(OC)c(OC)c(OC)c2)[C@@H]1OC | – | 23.9 µM (active)
8 | CCCC[C@H]1CN(CC2CCOCC2)C(=O)OC12CCN(C1(C)CCN(C(=O)c3c(C)ncnc3C)CC1)CC2 | inactive | –
9 | N[C@@H](Cc1c[nH]c2ccccc12)C(=O)O | inactive | –
10 | O=C1O[C@H]([C@H](O)CO)C(O)=C1O | inactive | –
11 | CC(=O)OC1CC(C)OC(C)O1 (stereo not given) | inactive | –
12 | CCC(C)N(C)C(=O)c1cc2ccccc2c(-c2ccccc2Cl)n1 (stereo not given) | inactive | –
13 | CC(C)NCC(O)c1ccc(O)c(O)c1 (stereo not given) | – | 86.8 µM (active)
14 | Cc1cc(SC2=C(O)C[C@@](CCc3ccc(N)cc3)(C(C)C)OC2=O)c(C(C)(C)C)cc1CO | inactive | –
15 | CCOCCOCCO | inactive | –
16 | C/C=C/c1ccc(OC)cc1 | inactive | –
17 | COc1ccc(OC(F)(F)F)cc1CN[C@H]1CCCN[C@H]1c1ccccc1 | – | 28.3 µM (active)
18 | Cc1ccc(-c2cc(C(F)(F)F)nn2-c2ccc(S(N)(=O)=O)cc2)cc1 | – | 100 µM (active)
19 | O=Cc1ccccc1C=O | inactive | –
20 | CCCCCCCCCCCCCCOS(=O)(=O)O | – | 110 µM (active)

Row | Structure (SMILES) | outcome | AC50
21 | Nc1nc(=S)c2[nH]cnc2[nH]1 | – | 30.5 µM (active)
22 | CC(=O)O[C@]1(C(C)=O)CC[C@H]2[C@@H]3C=C(Cl)C4=CC(=O)[C@@H]5C[C@@H]5[C@]4(C)[C@H]3CC[C@@]21C | inactive | –
23 | CCCCCCC(CCCCCCCCCCC(=O)OCC(COC(C)=O)OC(C)=O)OC(C)=O (stereo not given) | inactive | –
24 | Oc1ccccc1O | – | 53.2 µM (active)
25 | Cc1ccc(C(C)(C)C)c(O)c1 | – | 105 µM (active)
26 | O=C(O)CN(CC(=O)O)CC(=O)O | inactive | –
27 | O=C(NS(=O)(=O)/C=C/c1cccs1)c1ccc(F)cc1Br | inactive | –
28 | CC(=O)[C@@]1(O)CC[C@H]2[C@@H]3CCC4=CC(=O)CC[C@]4(C)[C@H]3CC[C@@]21C | inactive | –
29 | Cc1c(C)c2c(c(C)c1O)CCC(C)(COc1ccc(CC3SC(=O)NC3=O)cc1)O2 (stereo not given) | – | 89.5 µM (active)
30 | CC(N)=O | inactive | –
31 | CCCCC(CC)CO (stereo not given) | inactive | –
32 | CC1=C(C)S(=O)(=O)CCS1(=O)=O | – | 82.3 µM (active)
33 | C=CCc1ccc(OC)c(OC)c1 | inactive | –
34 | Cc1cc(Cc2ccc(N)c(C)c2)ccc1N | inactive | –
35 | C=CCCCCCCCCCCCC | – | 98.6 µM (active)
36 | CC(C)COC(=O)CCCCC(=O)OCC(C)C | inactive | –
37 | CC(C)c1cccc(C(C)C)c1 | inactive | –
38 | CC1(C)C(=O)NC(=O)N1CO | inactive | –
39 | CC(C)c1cccc(C(C)C)c1NC(=O)NS(=O)(=O)c1cc(C(C)(C)O)co1 | inactive | –
40 | NC(=Nc1ccccc1)Nc1ccccc1 | – | 22.4 µM (active)
